For the assay, the system named is E. coli BW25113 marRABp lux reporter. The assay is described as follows: promoter activity interaction Z-score (Lux/OD deviation from empty-vector control); higher = stronger promoter induction by the compound. The protocol: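 E. coli BW25113 (wild type or ΔmarA/ΔsoxS/Δrob) carrying pTU175 luxCDABE promoter reporters was grown in LB in 384-well plates at 37°C with each of 94 compounds at 4 two-fold concentrations, in biological duplicates. Luminescence and OD600 were read every 30 min for 12 h and integrated as AUC over 8 h (0-8 h WT, 1-9 h mutants). Lux AUC was divided by OD AUC; the interaction score is the residual of a Huber robust fit of each promoter against the empty-vector control, then Z-transformed per promoter.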

Structures are written as SMILES. ± gives the standard deviation of the averaged measurements.

Regarding `CO[C@@]12[C@H](COC(N)=O)C3=C(C(=O)C(C)=C(N)C3=O)N1C[C@@H]1N[C@@H]12` [Mitomycin C], the “promoter activity interaction Z-score” value (0.063 µg/ml, genetic background: wild type) is -0.000521 ± 0.092; the “promoter activity interaction Z-score” value (0.063 µg/ml, genetic background: ΔmarA) was -0.0389 ± 0.12; the “promoter activity interaction Z-score” value (0.063 µg/ml, genetic background: Δrob) is 0.174 ± 0.0026; the “promoter activity interaction Z-score” value (0.063 µg/ml, genetic background: ΔsoxS) was -0.0406 ± 0.22; the “promoter activity interaction Z-score” value (0.13 µg/ml, genetic background: wild type) came out at 0.0648 ± 0.23; the “promoter activity interaction Z-score” value (0.13 µg/ml, genetic background: ΔmarA) amounted to 0.518 ± 1.1. In addition, the “promoter activity interaction Z-score” value by setting is: (0.13 µg/ml, genetic background: Δrob) 0.208 ± 0.51; (0.13 µg/ml, genetic background: ΔsoxS) 0.0422 ± 0.14; (0.25 µg/ml, genetic background: wild type) 0.242 ± 0.24; (0.25 µg/ml, genetic background: ΔmarA) -0.125 ± 0.18; (0.25 µg/ml, genetic background: Δrob) 0.258 ± 0.1; (0.25 µg/ml, genetic background: ΔsoxS) -0.121 ± 0.19. Moreover, the “promoter activity interaction Z-score” value runs as follows: (0.5 µg/ml, genetic background: wild type) -0.107 ± 0.17; (0.5 µg/ml, genetic background: ΔmarA) 0.219 ± 0.99; (0.5 µg/ml, genetic background: Δrob) -0.172 ± 0.14; (0.5 µg/ml, genetic background: ΔsoxS) -0.177 ± 0.11.
In the case of `COc1ccc(C[C@H](N)C(=O)N[C@H]2[C@@H](O)[C@H](n3cnc4c(N(C)C)ncnc43)O[C@@H]2CO)cc1` [Puromycin], the “promoter activity interaction Z-score” value by setting is: (3.1 µg/ml, genetic background: wild type) 0.00293 ± 0.13; (3.1 µg/ml, genetic background: ΔmarA) 0.189 ± 0.15; (3.1 µg/ml, genetic background: Δrob) 0.309 ± 0.18; (3.1 µg/ml, genetic background: ΔsoxS) 0.0658 ± 0.096; (6.1 µg/ml, genetic background: wild type) 0.213 ± 0.31; (6.1 µg/ml, genetic background: ΔmarA) 0.623 ± 0.33. Moreover, the “promoter activity interaction Z-score” value reads like this: (6.1 µg/ml, genetic background: Δrob) 0.273 ± 0.14; (6.1 µg/ml, genetic background: ΔsoxS) 0.534 ± 0.15; (12.2 µg/ml, genetic background: wild type) 0.362 ± 0.15; (12.2 µg/ml, genetic background: ΔmarA) 0.61 ± 0.46; (12.2 µg/ml, genetic background: Δrob) 0.305 ± 0.046; (12.2 µg/ml, genetic background: ΔsoxS) 0.522 ± 0.076. The “promoter activity interaction Z-score” value by setting is: (24.5 µg/ml, genetic background: wild type) 1.38 ± 0.23; (24.5 µg/ml, genetic background: Δrob) 2.58.
`c1ccc(-c2ccccn2)nc1` [2-2-Bipyridyl]: the “promoter activity interaction Z-score” value is 0.799 ± 0.78 (9.8 µg/ml, genetic background: wild type); 0.4 ± 0.48 (9.8 µg/ml, genetic background: ΔmarA); -0.042 ± 0.093 (9.8 µg/ml, genetic background: Δrob); -0.2756 ± 0.0019 (9.8 µg/ml, genetic background: ΔsoxS); 0.288 ± 0.12 (19.5 µg/ml, genetic background: wild type); 0.637 ± 0.14 (19.5 µg/ml, genetic background: ΔmarA). Further, the “promoter activity interaction Z-score” value is, setting by setting: (19.5 µg/ml, genetic background: Δrob) -0.32 ± 0.14; (19.5 µg/ml, genetic background: ΔsoxS) -0.0307 ± 0.0061; (39 µg/ml, genetic background: wild type) 2.32 ± 0.13; (39 µg/ml, genetic background: ΔmarA) 2.22 ± 0.2; (39 µg/ml, genetic background: Δrob) 1.59 ± 0.24; (39 µg/ml, genetic background: ΔsoxS) 1.67 ± 0.33.

The values are drawn from the supplement of paper PMC12282887.
